These results are taken from PubChem BioAssay AID2685 (National Center for Advancing Translational Sciences (NCATS), 2010).

The whole screen tested about 320,000 compounds, of which about 2,100 (0.66%) were called active. Not shown: some 53% with an inconclusive outcome. This is one part of a sample in which actives are shown more often than they occur. Calls follow the shape of the dose curve; as a rule, active = well fitted inhibition curve with a large enough effect in the signal ratio, with a control signal flat (not every such curve was filed as active); inconclusive = small, poorly fitted or top-dose-only effect, or effect the other way, or a change in a side signal; inactive = flat fitted curve, though single readings scatter; the % refers to the signal ratio.
Potency is read from the fitted curve at half-maximal effect.

This experiment is described as follows: qHTS Assay for Lipid Storage Modulators in Drosophila S3 Cells.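 As to cell number change: cells counted by Cell Tracker Red CMTPX staining in the red channel.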 As to lipid storage change, negative = inhibition: % is scaled to controls: 0 for no effect and ±100 for the full control effect. As to conditions: BODIPY lipid droplet fluorescence, 18-24 h, cells fed with added oleic acid; cell number change: measured here: cell count max response; series mostly up to 46.1 µM; lipid storage change, negative = inhibition: at the top concentration. The procedure, abridged: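 Drosophila S3 cells got compounds at several concentrations plus oleic acid (400 uM solution). Laser-scanning cytometry with 488 nm excitation read lipid droplets at 500-530 nm and cells at 575-640 nm. Percent activity was relative to 20 uM Triacsin C.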
As for `CC(C)CC(NC(=O)COc1ccccc1)C(=O)O` (centres undefined), the “lipid storage change, negative = inhibition” value was -9.58% (inactive) and the cell number change amounted to 23.7%.
With `CCOC(=O)CSc1nc2c(c(=O)n1-c1ccc(OC)cc1)SCC2`, the “lipid storage change, negative = inhibition” value was 11.4% (inactive).
For `Cc1cc(=O)n2nc(N3CCCC(C(=O)NCc4cccc(Br)c4)C3)sc2n1` (centres undefined), the result was inactive.
With `CCOCCCNc1nc2c(C)cccn2c(=O)c1/C=C1\SC(=S)N(C(C)CC)C1=O` (centres undefined), the Potency was 461 nM (active) and the cell number change came out at 29.9%.
Turning to `CC(CNC(=O)Cn1ccc2cc(S(=O)(=O)N3CCCC3)ccc21)c1ccccc1` (centres undefined), the compound was called inactive and the cell number change is 5.34%.
As to `O=C(COC(=O)c1nc(Cl)ccc1Cl)NC1CCCCCC1`, the result was inactive.
Take `COC(=O)/C=C/C(=O)Nc1cccnc1`: the “lipid storage change, negative = inhibition” value is 6.84% (inactive) and the cell number change came out at -5.59%.
For `CSc1nc(SCC(=O)O)c2c3c(sc2n1)COC(C)(C)C3`, in that order: 21.3% (inactive) and 9.24%.
Regarding `Cc1ccc(OCc2nnc(NC(=O)OCC(C)C)s2)cc1`, the Potency was 18400 nM (active) and the cell number change came to 0.0966%.
In the case of `CC(C)(C)C(=O)COC(=O)c1ccc2c(c1)C(=O)N(Cc1ccco1)C2=O`, the Potency is 259 nM (active) and the cell number change was 2.14%.
As for `CC(=O)Nc1ccc(S(=O)(=O)N2CCN=C2SCc2cccnc2)cc1`, the “lipid storage change, negative = inhibition” value was -0.0501% (inactive) and the cell number change is -0.745%.
For `CCN(CC)S(=O)(=O)c1ccc(S(=O)(=O)N(CC(=O)Nc2ccccc2)Cc2ccco2)cc1`, in that order: -6% (inactive) and -12.6%.
Turning to `COc1ccc2[nH]cc(CCNC(=O)COc3cc(C)cc4oc(=O)cc(C)c34)c2c1`, the “lipid storage change, negative = inhibition” value is -23.1% (inactive) and the cell number change turned out to be -0.087%.
For `CCOC(=O)c1nc(Nc2ccc(C(C)=O)cc2)c2ccccc2n1`, in that order: -4.14% (inactive) and -13.6%.
The matching figures for `COc1cccc(NC(=O)CN(C)C(=O)CSc2ccc3c(c2)OCCO3)c1`: 18% (inactive) and 2.81%.
As for `O=C(c1cccc(Br)c1)N1CCCc2ccccc21`, the Potency is 820 nM (active) and the cell number change is -21.4%.
Regarding `CCCCN(C(=O)c1cccc(S(=O)(=O)N2CC(C)OC(C)C2)c1)c1c(N)n(CC(C)C)c(=O)[nH]c1=O` (centres undefined), the “lipid storage change, negative = inhibition” value is 17% (inactive).
As to `Cc1ccc(C(O)(C(=O)NNc2ccc3ccccc3n2)c2ccc(C)cc2)cc1`, the “lipid storage change, negative = inhibition” value is -4.95% (inactive) and the cell number change came out at -2.27%.
The matching figures for `COc1ccc2oc(CS(=O)c3ccccc3)c(C(=O)O)c2c1` (centres undefined): 12.5% (inactive) and 13.2%.
Regarding `Cc1ccc(C)c(NC(=O)c2ccc[n+](Cc3ccc([N+](=O)[O-])cc3)c2)c1`, the “lipid storage change, negative = inhibition” value is -3.16% (inactive) and the cell number change is 11.2%.
Regarding `COC(=O)C1=C(C)N=C2SC(C#N)=C(N)N2C1c1cccc(OC)c1` (centres undefined), the outcome was inactive and the cell number change amounted to -6.05%.
As for `Cn1c(NC(=O)/C=C\c2ccccc2)cc(=O)n(C)c1=O`, the “lipid storage change, negative = inhibition” value is 2.84% (inactive) and the cell number change is -2.62%.
For `CCCN(CCC)Cc1c(C(=O)N/N=C/c2ccco2)nnn1-c1nonc1N`, in that order: 4.78% (inactive) and 1.25%.
`CC(C)Nc1nc(NC(C)C)nc(SCC(N)=O)n1`: the “lipid storage change, negative = inhibition” value was -7.46% (inactive) and the cell number change is -10.2%.
The matching figures for `CCCc1cc(=O)oc2cc(OCC(=O)N3C[C@H]4C[C@@H](C3)c3cccc(=O)n3C4)c(Cl)cc12`: -2.74% (inactive) and 3.02%.
For the compound `CCCOc1ccc(N2C(=O)CC(N3CCN(c4ccc([N+](=O)[O-])cc4)CC3)C2=O)cc1` (centres undefined), the Potency was 2310 nM (active) and the cell number change came out at 5.5%.
On to `COC(=O)CNC(=O)CSc1nc(N)cc(=O)[nH]1`, for which the “lipid storage change, negative = inhibition” value was -9.71% (inactive) and the cell number change is -9.53%.
The matching figures for `O=CC1=C(N2CCOCC2)/C(=C\c2ccccc2)CC1`: 6.77% (inactive) and 1.5%.
The matching figures for `CS(=O)(=O)NCCCNc1ccc(C(F)(F)F)cc1[N+](=O)[O-]`: -1.44% (inactive) and 2.05%.
For `O=c1nc(-c2ccccc2)cc(C(F)(F)F)[nH]1`, in that order: -9.25% (inactive) and -9.42%.
Regarding `CC(=O)N1CC(C)Sc2ccc(S(=O)(=O)NCCc3ccc(C)cc3)cc21` (centres undefined), the Potency is 6510 nM (active) and the cell number change is -15.2%.
In the case of `Cc1nnc(SCCN2C(=O)c3ccccc3C2=O)[nH]c1=O`, the “lipid storage change, negative = inhibition” value is 21.9% (inactive) and the cell number change is -14.8%.
Take `COc1ccc(NC(=O)CSc2nc3ccccc3nc2N2CCCCC2)cc1`: the “lipid storage change, negative = inhibition” value was -10.7% (inactive) and the cell number change was found to be -10.4%.
The matching figures for `CCCCn1c(N)c(N(CC)C(=O)C2CCCC2)c(=O)[nH]c1=O`: 1.39% (inactive) and 14.7%.
Turning to `Cc1ccc(NC(=O)c2cc(-n3cnnc3)ccc2Cl)cc1`, the “lipid storage change, negative = inhibition” value is 10.7% (inactive) and the cell number change was -2.68%.
With `COc1ccccc1-n1cnnc1SCC(=O)N1CCN(C(=O)c2ccco2)CC1`, the “lipid storage change, negative = inhibition” value is 1.02% (inactive) and the cell number change was 21.6%.
As to `CCOC(=O)c1c(NC(=S)N2CCOCC2)sc2c1CCN(C(=O)OCC)C2`, the compound was classed as inactive and the cell number change was -10.4%.
For the compound `CCCCN1/C(=C/c2cccc[n+]2C)Sc2cc(NC(C)=O)ccc21`, the Potency is 1300 nM (active) and the cell number change stood at 11.1%.
`CC1CCN(Cc2nnnn2-c2ccc(Cl)cc2)CC1`: the Potency is 13000 nM (active) and the cell number change is -6.07%.
Take `Cn1c(N2CCOCC2)c(/C=N/OC(=O)c2cccnc2Cl)c2ccccc21`: the result was inactive.
`Cc1c(NC(=O)CSCc2c(F)cccc2Cl)c(=O)n(-c2ccccc2)n1C`: the compound was classed as inactive and the cell number change was 19%.
Consider `CC(=O)c1c(C)[nH]c2ccccc2c1=O`, for which the compound was classed as inactive and the cell number change was -9.21%.
As to `O=C(NC1CC2CCCC(C1)N2C(=S)NCCc1ccccc1)C1CC1` (centres undefined), the “lipid storage change, negative = inhibition” value is -39.3% (inactive) and the cell number change was -26.1%.
The matching figures for `CCOC(=O)N1CCN(c2c(NC3CCN(Cc4ccccc4)CC3)c(=O)c2=O)CC1`: 3.89% (inactive) and 6.86%.
The matching figures for `CCN1CCN(c2ccc([N+](=O)[O-])c(Sc3nc4ccccc4[nH]3)c2)CC1`: -3.58% (inactive) and -7.24%.
For `O=c1c2[nH]c3ccc(F)cc3c2ncn1Cc1ccncc1`, the “lipid storage change, negative = inhibition” value is 4.58% (inactive) and the cell number change was found to be 1.6%.
`CCOc1ccc(NC(=O)CCS(=O)(=O)c2ccc(C)cc2)cc1`: the “lipid storage change, negative = inhibition” value was -5.54% (inactive) and the cell number change is 9.92%.
